Hits are enriched below; roughly 8.1% of the tested compounds scored in any of these assays.
KB-3-1 tox: kills parental KB-3-1 adenocarcinoma cells; KB-3-1 viability, CellTiter-Glo ATP luminescence, 72 h; Potency, µM (highest dose often 46.1 µM), hits mostly cytotoxic; actives 1.4% (n = 400,000); also: nearly all actives have a fitted effect of over 60% in size
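Using CellTiter-Glo luminescence, growth of non-resistant KB-3-1 adenocarcinoma cells is assessed 72 h after pin-tool compound addition at 37 °C. Normalized responses across the concentration series yield fitted curves.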
KB-V1 MDR tox: kills drug-selected multidrug resistant KB-V1 cells; KB-V1 MDR cells viability, CellTiter-Glo, 72 h; actives 3.4% (n = 400,000); Potency, µM (highest dose often 46.1 µM), most hits filed as cytotoxic; AID 1347076; also: nearly all actives have a fitted effect of over 60% in size
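Luminescent ATP read-out (CellTiter-Glo, 10 min) measures survival of drug-selected KB-V1 MDR cells after 72 h, 37 degrees C compound exposure. Medium: phenol-red-free DMEM, 10% FBS. Values from fitted concentration-response curves.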
MCF10A rerep: DNA re-replication induction in MCF 10a cells. MCF 10A DNA re-replication, Hoechst nuclear intensity, 48 h. Potency, µM (doses to about 46.1 µM), most hits filed as activators. actives 2.9% (n = 350,000). AID 624296; also: nearly all actives have a fitted effect of over 50% in size
SW480 rereplic: induces DNA re-replication in SW480 colon adenocarcinoma cells | SW480 DNA re-replication, Hoechst DNA content imaging, 48 h | actives 1.8% (n = 340,000) | Potency, µM (doses to about 46.1 µM), actives largely listed as activators | AID 624297; also: nearly all actives have a fitted effect of over 55% in size
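Image-based read-out: total Hoechst fluorescence of nuclei (405 nm excitation, 500-530 nm emission), with hits raising the fraction of high-intensity nuclei. SW480 colon cells incubated 48 hr with compounds at 37 C.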
ELG1 repair inh: ELG1-dependent DNA repair inhibition. Potency, µM (doses to about 46.1 µM), usual class: inhibitors. actives 2.3% (n = 330,000). HEK293T ELG1-luciferase reporter, luminescence, 16 h; DNA damage induced by 5-fluorouridine. AID 504467; also: nearly all actives have a fitted effect of over 55% in size
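Step one: seed 2,000 cells per well. Step two: pin-transfer compound or DMSO alongside 5-fluorouridine. Step three: incubate 16 hr, 37 °C, 5% CO2. Step four: add ONE-Glo, wait 30 min, read luminescence.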
Hits are given with their value. Calls follow the shape of the dose curve; as a rule, active = well fitted curve in the direction sought with a large enough effect; inconclusive = small, poorly fitted or top-dose-only effect, or another doubt; inactive = no such curve, though single readings can be large; an effect the other way counts as inactive or inconclusive.

What do the screens show for `CCCN(c1ccc(OCC)cc1)c1ncnc2nc[nH]c12`?
KB-3-1 tox: inactive; KB-V1 MDR tox: inactive; MCF10A rerep: inactive; SW480 rereplic: inactive; ELG1 repair inh: inconclusive

Results for Cc1ccc(S(=O)(=O)N2CCCCC2)cc1C(=O)OCC(=O)NC(=O)NC12CC3CC(CC(C3)C1)C2 ?
KB-3-1 tox: inactive; KB-V1 MDR tox: inconclusive; MCF10A rerep: inconclusive; SW480 rereplic: inactive; ELG1 repair inh: inactive

What do the screens show for `CC(C)(C)c1nc2ccccc2c2nnc(SCC(=O)NCc3ccco3)n12`?
KB-3-1 tox: inactive; KB-V1 MDR tox: 5.2µM; MCF10A rerep: inactive; SW480 rereplic: inactive; ELG1 repair inh: inconclusive

How did Cc1ccc(F)c(S(=O)(=O)NC(=O)C2(C)CCN2C(=O)Cc2ccc(-c3ccccc3)cc2)c1 (configuration not stated) do in these assays?
KB-3-1 tox: inactive; KB-V1 MDR tox: inactive

How did CCOc1ccc(N(CC(=O)Nc2ccccc2CC)S(=O)(=O)c2c(C)[nH]c(=O)[nH]c2=O)cc1 do in these assays?
KB-3-1 tox: inactive; KB-V1 MDR tox: inactive

Results for COc1ccc(OC)c(NC(=O)CCNC(=O)Cn2ccc3ccccc3c2=O)c1 ?
KB-3-1 tox: inactive; KB-V1 MDR tox: inconclusive; MCF10A rerep: inconclusive; SW480 rereplic: inactive; ELG1 repair inh: inactive

Results for Cc1cc(CN(C)C(=O)c2ccc(OC3CCN(S(=O)(=O)N(C)C)CC3)cc2)n[nH]1 ?
KB-3-1 tox: inactive; KB-V1 MDR tox: inactive; MCF10A rerep: inactive; SW480 rereplic: inconclusive; ELG1 repair inh: inactive

What do the screens show for `CCC(C)C(NC(N)=O)C(=O)NC1CCC(C)CC1` (configuration not stated)?
ELG1 repair inh: inactive

How did O=[N+]([O-])c1ccc(-c2nc(-c3cccs3)c(-c3cccs3)[nH]2)cc1 do in these assays?
KB-3-1 tox: inconclusive; KB-V1 MDR tox: inconclusive; MCF10A rerep: inconclusive; SW480 rereplic: inconclusive; ELG1 repair inh: 21µM

How did Cc1ccc2nc(SCC(=O)Nc3cc([N+](=O)[O-])ccc3F)[nH]c2c1 do in these assays?
KB-3-1 tox: inactive; KB-V1 MDR tox: 20.6µM; MCF10A rerep: inconclusive; SW480 rereplic: inactive; ELG1 repair inh: inconclusive

How did COc1ccc(C(=O)/C=C/C(=O)N(CC(=O)NC2CCCCC2)Cc2cccs2)c(O)c1 do in these assays?
KB-3-1 tox: inconclusive; KB-V1 MDR tox: inconclusive; MCF10A rerep: 18µM; SW480 rereplic: inconclusive; ELG1 repair inh: inconclusive

What do the screens show for `CN(C)c1nc(=NCc2ccco2)ss1`?
KB-3-1 tox: inactive; KB-V1 MDR tox: inactive; MCF10A rerep: 20.6µM; SW480 rereplic: inactive; ELG1 repair inh: inconclusive

Results for COc1ccc(/C=C2/CCC(CN3CCOCC3)C2=O)cc1 (configuration not stated) ?
KB-3-1 tox: inconclusive; KB-V1 MDR tox: inconclusive; MCF10A rerep: inconclusive; SW480 rereplic: 14.6µM

How did Cc1onc(-c2ccccc2Cl)c1C(=O)N1CCc2ccccc21 do in these assays?
KB-3-1 tox: inactive; KB-V1 MDR tox: 23.1µM; MCF10A rerep: inactive; SW480 rereplic: inactive; ELG1 repair inh: inconclusive

What do the screens show for `Cc1cccc(N=C2NC(=O)/C(=C\c3cccs3)S2)c1`?
KB-3-1 tox: inactive; KB-V1 MDR tox: inactive; MCF10A rerep: inconclusive; SW480 rereplic: inconclusive; ELG1 repair inh: inconclusive

Results for COc1cccc2[nH]c3c(N4CCC(C)CC4)ncnc3c12 ?
KB-3-1 tox: inconclusive; KB-V1 MDR tox: inconclusive; MCF10A rerep: inactive; SW480 rereplic: inactive; ELG1 repair inh: inconclusive

What do the screens show for `COc1ccc(NS(=O)(=O)c2cc(C(=O)N3CCN(C(C)=O)CC3)ccc2Cl)cc1`?
KB-3-1 tox: inactive; KB-V1 MDR tox: inactive; MCF10A rerep: inactive; SW480 rereplic: inactive; ELG1 repair inh: inactive

Results for CS(=O)(=O)N(CC(=O)N1CCCCCC1)c1ccc(Br)cc1 ?
KB-3-1 tox: inactive; KB-V1 MDR tox: 15µM; MCF10A rerep: inactive; SW480 rereplic: inactive; ELG1 repair inh: inactive

Results for C=C1C(=O)OC2C1CCC(C)C1C=CC(=O)C12C (configuration not stated) ?
KB-3-1 tox: inconclusive; KB-V1 MDR tox: inconclusive; MCF10A rerep: 2.1µM; SW480 rereplic: 6.5µM
